Experimental findings from PubChem BioAssay (Tox21) are described below.

SMILES strings stand for the structures. “And” between values parts separate entries of the source, which are not always exact repeats. Identical values can stand only once. Inconclusive results are not listed. Where a structure was tested more than once in an assay, its records may differ in their call. The source made the active and inactive calls. Unless noted, the call rests on the fitted dose curve; in most records, active means well fitted curve in the direction sought with a large enough effect in the repeat runs; inconclusive means weak or mixed curves; inactive means no such curve, though single readings can be large; an effect the other way counts as inactive or inconclusive.

Experiment [1] can be described thus: qHTS assay for small molecules that induce genotoxicity in human embryonic kidney cells expressing luciferase-tagged ATAD5 (AID 651632). Further: nearly all actives have a fitted effect of over 15% in size. Put shortly:
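Cells were seeded at 2,000 per well, dosed with compound, and incubated 16 hr at 37C in 5% CO2. Luciferase activity was then quantified after a 30 min room-temperature incubation with Amplite.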
(Quantitative high-throughput screening tests each substance at several concentrations.)

Experiment [2] in a line: qHTS assay for small molecule agonists of the p53 signaling pathway - cell viability (AID 651633; calls by dose curve; further: nearly all actives have a fitted effect of over 30% in size; further: potency means the concentration at half of the fitted maximal effect). The method in brief:
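p53RE-bla cells, seeded at 4,000 per well and rested 5 h at 37 C/5% CO2, received compounds in DMSO for 16 h at 37 C. CellTiter-Glo was then added, and luminescence was read after 30 min at room temperature to gauge cytotoxicity.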

The nature of experiment [3]: qHTS assay for small molecules that induce genotoxicity in human embryonic kidney cells expressing luciferase-tagged ATAD5 - cell viability (AID 651634; calls by dose curve; further: nearly all actives have a fitted effect of over 25% in size; further: potency means the concentration at half of the fitted maximal effect). Put shortly:
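Cells (HEK293T, luciferase-tagged ATAD5) are seeded at 2,000 per well, dosed with compound or DMSO vehicle, and incubated 15.5 hr at 37C and 5% CO2. CellTiter-Fluor is added for 30 min before fluorescence is measured.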

Experiment [4] is described as follows: qHTS assay for small molecule disruptors of the mitochondrial membrane potential (AID 720635). Further: potency means the concentration at half of the fitted maximal effect. Put shortly:
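HepG2 cells (2,000/well) attached overnight at 37C, then took compound for 1 hr at 37C, 5% CO2. Mito-MPS dye was added for 30 min; fluorescence was read at 490/535 nm (monomers) and 540/590 nm (aggregates).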

Experiment [5] in a line: qHTS assay to test for compound auto fluorescence at 590 nm (red) in HepG2 cells (AID 720674). Put shortly: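 Rose Bengal sodium served as the red fluorophore standard. HepG2 monolayers (overnight attachment, MEM with 10% FBS) were exposed to test compounds for 1 hr at 37 C and read at Ex 540/Em 590 nm.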
The nature of experiment [6]: qHTS assay to test for compound auto fluorescence at 535 nm (green) in HepG2 cells (AID 720675).
Experiment [7] is described as follows: qHTS assay to test for compound auto fluorescence at 460 nm (blue) in HEK293 cells (AID 720678). The method in brief: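 Triamterene serves as the blue fluorophore standard. Compound signal at 405/460 nm is read in HEK293 wells (2,000 cells, 10% dialyzed FBS) after overnight treatment at 37C.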
Experiment [8] in a line: qHTS assay to test for compound auto fluorescence at 535 nm (green) in HEK293 cells (AID 720680).
Experiment [9] can be described thus: qHTS assay to test for compound auto fluorescence at 460 nm (blue) in HEK293 cell free culture (AID 720681). The method in brief: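 Test compounds were pinned into cell-free culture medium (DMEM with 10% FBS) and fluorescence was read directly at Ex/Em 405/460 nm. Signals were expressed as fluorescence equivalents of triamterene, with DMSO vehicle as control.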

Experiment [10] is described as follows: qHTS assay to test for compound auto fluorescence at 535 nm (green) in HEK293 cell free culture (AID 720682). The method in brief:
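Cell-free medium (DMEM, 10% FBS) receives compound or DMSO by pintool. Plate read directly at Ex 485/Em 535 nm. Signal converted to fluorescein equivalency.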

A short description of experiment [11]: qHTS assay to test for compound auto fluorescence at 590 nm (red) in HEK293 cell free culture (AID 720683). The method in brief:
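Tox21 10K library compounds were pinned into cell-free DMEM with 10% FBS and fluorescence was read at excitation 540 nm. Activity is expressed as Rose Bengal sodium equivalency.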

The nature of experiment [12]: qHTS assay to test for compound auto fluorescence at 590 nm (red) in HepG2 cell free culture (AID 720684). Put shortly: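 Ex 540 / Em 590 nm read of compound in cell-free MEM (10% FBS). Rose Bengal sodium reference.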
The nature of experiment [13]: qHTS assay to test for compound auto fluorescence at 460 nm (blue) in HepG2 cell free culture (AID 720685). Put shortly: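 Cell-free plates of MEM plus 10% FBS received 23 nL compound or DMSO vehicle; blue-channel (405/460 nm) intensity scored against triamterene as reference fluorophore.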
A short description of experiment [14]: qHTS assay to test for compound auto fluorescence at 535 nm (green) in HepG2 cell free culture (AID 720686).
Experiment [15] is described as follows: qHTS assay to test for compound auto fluorescence at 460 nm (blue) in HepG2 cells (AID 720687). The method in brief:
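Cells (2,000/well in MEM with 10% FBS) attached overnight at 37 C, then were exposed to compound or DMSO for 1 hr at 37 C, 5% CO2. Fluorescence read at Ex/Em 405/460 nm, expressed as triamterene-equivalent signal.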

Experiment [16] addresses Glucocorticoid receptor (Homo sapiens) (UniProt P04150). The experiment can be described thus: qHTS assay to identify small molecule agonists of the glucocorticoid receptor (GR) signaling pathway (AID 720691; active means well fitted activation curve with a large enough effect in the signal ratio in the repeat runs, not every such curve was filed as active; the % refers to the signal ratio). Put shortly:
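Steps: seed GR-bla HeLa cells, incubate 4 h at 37 C/5% CO2; pin-transfer DMSO-dissolved compounds; incubate 18 h at 37 C; add LiveBLAzer B/G FRET substrate; after 2 h at room temperature, measure fluorescence.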

Experiment [17] is described as follows: qHTS assay to test for compound auto fluorescence at 590 nm (red) in HEK293 cells (AID 720679). Put shortly: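 We plated HEK293 cells in 10% dialyzed FBS medium, let them adhere for 4-5 hr, then added 23 nL compound. Overnight at 37C and 5% CO2 preceded fluorescence measurement at 540/590nm.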
Experiment [18] in a line: qHTS assay for small molecule disruptors of the mitochondrial membrane potential - cell viability (AID 720634; calls by dose curve; further: nearly all actives have a fitted effect of over 20% in size; further: potency means the concentration at half of the fitted maximal effect). The method in brief: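 Cytotoxicity was measured by ATP quantitation in HepG2 wells that had first been treated with compound for 1 hr and stained with m-MPI dye; CellTiter-Glo incubation was 30 min at room temperature.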
Experiment [19] deals with Glucocorticoid receptor (Homo sapiens) (UniProt P04150). The experiment can be described thus: qHTS assay to identify small molecule antagonists of the glucocorticoid receptor (GR) signaling pathway (AID 720692; active means well fitted inhibition curve with a large enough effect in the signal ratio in the repeat runs, not every such curve was filed as active; the % refers to the signal ratio; further: potency means the concentration at half of the fitted maximal effect). Put shortly: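 Antagonism was scored as loss of dexamethasone-driven (5 nM final) reporter signal in HeLa cells bearing a glucocorticoid response element–beta-lactamase construct, after 18 h compound exposure at 37 C and 2 h FRET substrate loading.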
Sequence of Glucocorticoid receptor (Homo sapiens) (P04150 whole entry, looked up): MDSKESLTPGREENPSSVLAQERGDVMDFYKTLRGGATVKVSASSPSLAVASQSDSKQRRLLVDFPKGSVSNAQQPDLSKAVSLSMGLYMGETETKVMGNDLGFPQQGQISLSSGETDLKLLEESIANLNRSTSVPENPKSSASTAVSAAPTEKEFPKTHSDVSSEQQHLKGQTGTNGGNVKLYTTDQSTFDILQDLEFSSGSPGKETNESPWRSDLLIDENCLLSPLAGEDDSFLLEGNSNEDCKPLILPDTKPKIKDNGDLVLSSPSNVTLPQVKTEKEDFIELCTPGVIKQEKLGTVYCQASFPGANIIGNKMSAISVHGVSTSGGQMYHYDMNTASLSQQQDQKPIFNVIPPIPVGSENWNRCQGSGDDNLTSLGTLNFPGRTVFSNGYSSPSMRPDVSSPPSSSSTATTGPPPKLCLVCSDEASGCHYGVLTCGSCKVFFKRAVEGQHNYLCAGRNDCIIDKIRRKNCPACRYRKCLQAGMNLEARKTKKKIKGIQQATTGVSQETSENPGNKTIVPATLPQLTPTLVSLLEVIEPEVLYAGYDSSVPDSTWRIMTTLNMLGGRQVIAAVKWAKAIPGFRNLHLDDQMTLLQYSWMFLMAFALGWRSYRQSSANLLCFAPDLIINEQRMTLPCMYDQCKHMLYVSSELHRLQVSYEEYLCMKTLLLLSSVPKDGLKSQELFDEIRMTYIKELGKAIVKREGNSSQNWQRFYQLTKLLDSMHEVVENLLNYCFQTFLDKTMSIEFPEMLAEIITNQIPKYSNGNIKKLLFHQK

`Cc1cc(C)c(C2=C(OC(=O)CC(C)(C)C)C3(CCCC3)OC2=O)c(C)c1`: the Potency result in experiment [1], in experiment [2], in experiment [3], in experiment [7], in experiment [9] and in experiment [13] was “inactive” in each case. Moreover, the Potency result in experiment [15] and in experiment [16] was “inactive” throughout. Also, in [4], the Potency is 12.8 µM (active). Besides, the compound was classed as inactive in experiment [5], in [6], in experiment [8], in experiment [10], in experiment [11] and in experiment [12]. Also, the result in [14] was inactive.

Take `CCCCOCN(C(=O)CCl)c1c(CC)cccc1CC`: the Potency result in experiment [1], in [2], in experiment [3], in experiment [7], in experiment [9] and in [13] was “inactive” in each case. In addition, the Potency entry in [15] and in [16] was “inactive” in each case. For the same compound, the call in experiment [5], in [6], in experiment [17], in [8], in experiment [10] and in experiment [11] was inactive. Besides, the result in [12] and in experiment [14] was inactive.

As for `COc1ccc(OC)c(CC(C)N)c1` (stereo unspecified), the Potency result in [1], in [3], in experiment [18], in experiment [4], in experiment [7] and in experiment [9] was “inactive” throughout. For the same compound, the Potency result in experiment [13] and in [15] was “inactive” in each case. Moreover, the outcome in experiment [5], in [6], in experiment [17], in experiment [8], in [10] and in experiment [11] was inactive. Moreover, the result in experiment [12] and in experiment [14] was inactive.

For the compound `ClCc1ccc(Cl)cc1Cl`, the Potency entry in [1], in experiment [2], in experiment [18], in experiment [7], in experiment [9] and in experiment [13] was “inactive” each time. The Potency result in [15] and in [16] was “inactive” each time. The compound was called inactive in [5], in experiment [6], in [17], in experiment [8], in [10] and in experiment [11]. For the same compound, the compound was classed as inactive in experiment [12] and in [14].

In the case of `C[C@@H]1O[C@@H](O[C@H]2C[C@@H](O)[C@]3(CO)[C@H]4[C@H](O)C[C@]5(C)[C@@H](C6=CC(=O)OC6)CC[C@]5(O)[C@@H]4CC[C@]3(O)C2)[C@H](O)[C@H](O)[C@H]1O`, the Potency entry in experiment [1], in experiment [7], in [9], in experiment [13], in [15] and in [16] was “inactive” in each case. In addition, the Potency in experiment [2] is 33.5 nM (active) and 53.1 nM (active) and 20.6 nM (active); in experiment [3], 59.6 nM (active) and 37.6 nM (active) and 32.6 nM (active); in experiment [19] it was 0.268 µM (active). For the same compound, the outcome in [5], in experiment [6], in experiment [17], in [8], in [10] and in [11] was inactive. Moreover, the compound was called inactive in experiment [12] and in [14].

As for `CCCCCCCCCC[N+](C)(C)CCCCCCCCCC`, the Potency result in experiment [1], in [7], in [9] and in [15] was “inactive” in each case. Besides, the Potency in experiment [2] is 26.6 µM (active) and 61.1 µM (active); in experiment [18] it was 26.6 µM (active) and inactive; in [4] it was 8.41 µM (active) and 24.3 µM (active). For the same compound, the result in experiment [5], in experiment [6], in [17], in experiment [8], in [10] and in [11] was inactive. Besides, the compound was called inactive in experiment [12] and in [14].

For `CC1(c2ccc(Oc3ccccc3)cc2)OC(=O)N(Nc2ccccc2)C1=O` (stereo unspecified), the Potency result in experiment [1], in [3], in experiment [7], in experiment [9], in experiment [13] and in [15] was “inactive” in each case. In experiment [4], the Potency is 3.88 µM (active). The outcome in [5], in experiment [6], in experiment [17], in [8], in experiment [10] and in experiment [11] was inactive. The result in [12] and in experiment [14] was inactive.
